Results published in PubChem BioAssay.
“And” between values parts separate entries of the source, which are not always exact repeats. Identical values can stand only once. The source made the active and inactive calls.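 Rule for the calls, unless noted: active = thallium flux through the channel raised or lowered by more than 3 SD from vehicle-only wells, actives on both sides; inactive = the rest.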

Assays:
[1] = blockers of polyQ-driven CASP3 activation – cell-based (AID 1583); settings: polyglutamine-induced caspase-3 activation, cell assay; stronger effect = higher value;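 tested at 10 µM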
[2] = yeast 75Q aggregation reduction – 75Q-TubU reporter (AID 1593); settings: Yeast 75Q polyglutamine aggregation reporter
[3] = blockers of cytochrome c efflux from mitochondria – biochemical, purified mitochondria (AID 1603); settings: stronger effect = lower value;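 note: mouse liver mitochondria challenged with calcium chloride; signal normalized to the plate average as 100%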
[4] = polyglutamine aggregate formation blockers (AID 1604); settings: polyglutamine-induced protein aggregation inhibition assay; stronger effect = higher value; tested at 2.5 µM
[5] = glutamate transport activators, MN-1 cells, MN-1 cell line (AID 1612); settings: MN-1 motor neuron cells, stronger effect = higher value;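 note: tested at 1 µM final; 0% = mean of DMSO vehicle wells on each plate; positive means more glutamate uptake than control and negative means less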
[6] = signal quenchers or enhancers, Cy5 substrate/SSB – biochemical, NIH Clinical Collection, E. coli SSB, artefact control for HCV NS3 helicase inhibitor project (AID 743268; call rule not given here); settings: Cy5-oligo bound E. coli SSB, fluorescence interference
[7] = test system: Hepatitis C virus NS3 helicase; experiment: blockers of NS3h binding to DNA – biochemical, fluorescence polarization, NIH Clinical Collection, primary screen (AID 743270; call rule not given here); settings: NS3 helicase binding to Cy5-dT15 DNA, stronger effect = higher value, concentration not given here
[8] = target: Single-stranded DNA-binding protein (Escherichia coli (strain K12)) (UniProt P0AGE0); experiment: SSB-ssDNA binding inhibitors – biochemical, fluorescence polarization, NIH Clinical Collection, counter-screen for HCV NS3 helicase inhibitor project (AID 743271; in the data active = inhibition above about 28%); settings: E. coli SSB-DNA binding, stronger effect = higher value, concentration not given here
[9] = compounds distorting NS3 helicase fluorescence signal – biochemical, NIH Clinical Collection, artefact control for HCV NS3 helicase inhibitor project (AID 743272; call rule not given here;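 note: HCV NS3 helicase with a Cy5 labelled single stranded DNA probe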); settings: fluorescence interference counterscreen, HCV NS3 helicase assay; stronger effect = lower value
[10] = galactose survival enhancers in mitochondrial complex I cybrids – cell-based, galactose medium, ATP luminescence, primary screen (AID 1645843;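 active = z-score of at least 1.8 in each of two replicates, scored against plate mean and spread of sample wells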;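 note: positive z means more ATP and so rescue of galactose-driven cybrid death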); settings: complex I mutant cybrid cells, 72 h, stronger effect = higher value
F380Y/beta4 = experiment: BK channel mutant inhibitors and activators – cell-based, U2OS BacMam, thallium flux, beta subunits, selectivity assay, profiling panel (AID 1259406); settings: U2OS BacMam BK variants, at 30 µM;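 note: initial slope of Thallos dye fluorescence rise after thallium is added; log ratio against the mean of 0.3% DMSO vehicle wells on the same plate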
[11] = target: Calcium-activated potassium channel subunit alpha-1 (Homo sapiens) + Leucine-rich repeat-containing protein 26 (Homo sapiens) (UniProt Q12791+Q2I0M4); experiment: as above; settings: U2OS BacMam BK variants, F380Y/Slo1WT/gamma1, at 30 µM
Sequence of Calcium-activated potassium channel subunit alpha-1 (Homo sapiens) + Leucine-rich repeat-containing protein 26 (Homo sapiens) (Q2I0M4 whole entry, looked up, one chain of several): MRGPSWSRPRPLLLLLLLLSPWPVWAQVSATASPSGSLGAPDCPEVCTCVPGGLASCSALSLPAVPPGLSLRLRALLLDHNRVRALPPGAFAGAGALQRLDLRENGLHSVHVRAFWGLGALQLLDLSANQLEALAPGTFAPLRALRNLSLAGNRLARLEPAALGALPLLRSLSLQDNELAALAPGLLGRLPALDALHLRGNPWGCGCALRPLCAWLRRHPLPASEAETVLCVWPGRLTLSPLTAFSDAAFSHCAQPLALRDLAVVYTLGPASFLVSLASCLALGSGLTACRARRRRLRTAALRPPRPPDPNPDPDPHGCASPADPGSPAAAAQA

R275C = experiment: as above; settings: U2OS BacMam BK variants, at 30 µM
R275C/beta1 = experiment: as above; settings: U2OS BacMam BK variants, at 30 µM
R275C/beta2Delta = experiment: as above; settings: U2OS BacMam BK variants, at 30 µM
R275C/beta4 = experiment: as above; settings: U2OS BacMam BK variants, at 30 µM
R275C/Slo1WT/beta2 = experiment: as above; settings: U2OS BacMam BK variants, at 30 µM

NS(=O)(=O)c1cc2c(cc1Cl)NC=NS2(=O)=O
80.6%: inhibition of aggregation [4]
1.24: score [2]
4.54%: glutamate uptake change [5]
-50.5%: inhibition [1]
inactive: fluorescence ratio [6] 0.95 | inhibition [7] -5% | inhibition [8] -1.24% | fluorescence ratio [9] 0.94 | z-score [10] 0.185 and 0.555 | log fold change Tl+ flux (F380Y/beta4) -2.4e-05 | log fold change Tl+ flux [11] 0.00339 | log fold change Tl+ flux (R275C) 0.0234 | log fold change Tl+ flux (R275C/beta1) 0.0235 | log fold change Tl+ flux (R275C/beta2Delta) 0.0235 | log fold change Tl+ flux (R275C/beta4) 0.0288 | log fold change Tl+ flux (R275C/Slo1WT/beta2) 0.0443
0.96: cytochrome c release ratio [3]

CN1CCCC(n2nc(Cc3ccc(Cl)cc3)c3ccccc3c2=O)CC1 (stereo unspecified)
active: log fold change Tl+ flux (F380Y/beta4) 0.258 | log fold change Tl+ flux (R275C/beta1) 0.101
inactive: fluorescence ratio [6] 1.03 | inhibition [7] -6.73% | inhibition [8] 0.67% | fluorescence ratio [9] 0.97 | z-score [10] -0.51 | log fold change Tl+ flux [11] 0.0633 | log fold change Tl+ flux (R275C) -0.0931 | log fold change Tl+ flux (R275C/beta2Delta) -0.0285 | log fold change Tl+ flux (R275C/beta4) 0.0595 | log fold change Tl+ flux (R275C/Slo1WT/beta2) 0.0667

O=S(=O)(O)CCS
inactive: inhibition [7] -2.27% | inhibition [8] -2.76% | fluorescence ratio [9] 1 | z-score [10] 0.905 | log fold change Tl+ flux (F380Y/beta4) 0.00454 | log fold change Tl+ flux [11] 0.0089 | log fold change Tl+ flux (R275C) 0.029 | log fold change Tl+ flux (R275C/beta1) -0.0746 | log fold change Tl+ flux (R275C/beta2Delta) -0.00238 | log fold change Tl+ flux (R275C/beta4) 0.0195 | log fold change Tl+ flux (R275C/Slo1WT/beta2) 0.0106
-57.1%: inhibition [1]
1.3: score [2]
-0.24%: glutamate uptake change [5]
0.92: cytochrome c release ratio [3]
75%: inhibition of aggregation [4]
active: fluorescence ratio [6] 0.73
